Data reported in the supplement of paper PMC10849652.
About 7,900 targets were measured; listed, in parts, are those with a hit and a random draw of the rest. About 0.6% of all pairs of compound and target were hits. A number with no mark means an inactive call.

Experiments:
Test in all cases: log2 fold change, soluble protein after heating vs DMSO (PISA); higher = thermal stabilisation; K562 cells, 10 uM, 30 min; active = over 0.2 and 3.5 SD of the protein, either way, in both replicates (recomputed)
[1] = compound: CC[C@@H]1C(=O)N(C)c2cnc(Nc3ccc(C(=O)NC4CCN(C)CC4)cc3OC)nc2N1C1CCCC1
Procedure, shortened: (§1)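 For each measurement, 10 μM compound was applied for 30 min to K562 cells at 2×10^6 cells/mL. Aliquots were heated for 3 min across 48°C-58°C, pooled, and extracted in PBS with 0.5% NP-40 at 4°C; the supernatant after 21,000xg for 90 min was soluble protein. This was quantified by TMTpro 16plex LC-MS/MS with channel sums equalised, and thermal stability was reported relative to control samples from duplicates, on a log2 fold-change scale.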

[2] = compound: CC[C@@H]1C(=O)N(C)c2cnc(Nc3ccc(C(=O)N[C@H]4CC[C@H](N5CCN(CC6CC6)CC5)CC4)cc3OC)nc2N1C(C)C [volasertib]
Procedure, shortened: as §1

[3] = compound: CC[C@H](C)N1C=C(C2=C(C=C(C=C21)C3=CN=C(C=C3)N4CCNCC4)C(=O)NCC5=C(C=C(NC5=O)C)C)C
Procedure, shortened: as §1

[4] = compound: CC[C@H](C)[C@@H](C(=O)N[C@@H]([C@@H](C)O)C(=O)N[C@@H](CC(C)C)C(=O)[C@]1(CO1)C)NC(=O)[C@H]([C@@H](C)CC)N(C)C(=O)C [epoxomicin]
Procedure, shortened: as §1

[5] = compound: CCn1c(C(=O)N(C2CC2)C2CC2)cc2c3c(ncn3C)c(Nc3cc(C)n(C)n3)nc21
Procedure, shortened: as §1

[6] = compound: CCn1cc(-c2ccnc3[nH]c(-c4cccc(CN(C)C)c4)cc23)c(-c2ccc(NC(=O)N(C)C)cc2)n1
Procedure, shortened: as §1

[7] = compound: CN(C)CC(=O)Nc1ccc2[nH]c(=O)c3ccccc3c2c1
Procedure, shortened: as §1

[8] = compound: CN(CCOC1=CC=C(C=C1)C[C@H]2C(=O)NC(=O)S2)C3=CC=CC=N3 (racemic) [rosiglitazone]
Procedure, shortened: as §1

[9] = compound: CN1CCC(CNc2ccc3ncc(-c4cccc(OC(F)(F)F)c4)n3n2)CC1
Procedure, shortened: as §1

[10] = compound: CN1C2=C(C3=C1C(=O)N(N=C3)CC4=CC(=CC=C4)N)SC(=C2)S(=O)C
Procedure, shortened: as §1

Sequence of UniProt Q5VWP2 (Q5VWP2 whole entry, looked up): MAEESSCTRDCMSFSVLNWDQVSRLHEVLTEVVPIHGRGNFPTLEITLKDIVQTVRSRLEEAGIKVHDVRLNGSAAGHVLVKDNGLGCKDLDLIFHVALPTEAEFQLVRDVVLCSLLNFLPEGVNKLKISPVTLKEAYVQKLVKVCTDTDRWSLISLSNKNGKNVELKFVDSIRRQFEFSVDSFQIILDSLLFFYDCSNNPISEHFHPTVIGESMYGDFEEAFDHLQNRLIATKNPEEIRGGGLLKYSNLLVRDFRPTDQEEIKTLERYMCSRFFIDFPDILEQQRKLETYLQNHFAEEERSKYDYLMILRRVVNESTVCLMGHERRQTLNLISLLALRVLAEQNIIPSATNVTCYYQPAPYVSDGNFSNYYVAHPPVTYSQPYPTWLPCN
Sequence of UniProt O76062 (O76062 whole entry, looked up): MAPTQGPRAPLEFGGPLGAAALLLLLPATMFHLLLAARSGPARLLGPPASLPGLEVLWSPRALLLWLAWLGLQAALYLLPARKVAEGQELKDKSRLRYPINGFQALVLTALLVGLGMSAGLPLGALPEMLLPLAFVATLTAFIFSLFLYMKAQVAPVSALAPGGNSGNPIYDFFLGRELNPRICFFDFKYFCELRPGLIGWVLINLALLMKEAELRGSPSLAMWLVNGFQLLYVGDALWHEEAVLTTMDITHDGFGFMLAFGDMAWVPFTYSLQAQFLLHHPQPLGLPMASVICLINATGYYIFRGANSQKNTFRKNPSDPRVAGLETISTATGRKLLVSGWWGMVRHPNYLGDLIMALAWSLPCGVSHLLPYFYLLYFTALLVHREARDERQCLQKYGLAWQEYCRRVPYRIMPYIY
Sequence of UniProt Q96NT5 (Q96NT5 whole entry, looked up): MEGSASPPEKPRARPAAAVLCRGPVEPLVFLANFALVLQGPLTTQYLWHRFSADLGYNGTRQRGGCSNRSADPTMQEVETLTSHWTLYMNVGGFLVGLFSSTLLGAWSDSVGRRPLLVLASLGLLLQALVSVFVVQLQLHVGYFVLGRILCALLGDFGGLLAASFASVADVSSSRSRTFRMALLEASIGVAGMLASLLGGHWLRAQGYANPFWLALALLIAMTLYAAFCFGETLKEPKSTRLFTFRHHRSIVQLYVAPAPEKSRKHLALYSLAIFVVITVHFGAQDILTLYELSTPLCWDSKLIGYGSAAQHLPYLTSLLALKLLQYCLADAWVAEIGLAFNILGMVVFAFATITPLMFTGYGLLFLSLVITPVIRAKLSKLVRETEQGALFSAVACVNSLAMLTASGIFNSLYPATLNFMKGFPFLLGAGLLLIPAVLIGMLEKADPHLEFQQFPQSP
Sequence of UniProt Q5JUR7 (Q5JUR7 whole entry, looked up): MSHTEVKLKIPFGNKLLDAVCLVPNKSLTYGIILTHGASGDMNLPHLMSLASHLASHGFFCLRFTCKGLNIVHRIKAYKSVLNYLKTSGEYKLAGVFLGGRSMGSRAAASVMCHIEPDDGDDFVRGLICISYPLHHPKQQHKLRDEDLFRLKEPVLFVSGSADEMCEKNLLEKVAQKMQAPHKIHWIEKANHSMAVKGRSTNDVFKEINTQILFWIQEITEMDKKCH
Sequence of UniProt Q9H4I9 (Q9H4I9 whole entry, looked up): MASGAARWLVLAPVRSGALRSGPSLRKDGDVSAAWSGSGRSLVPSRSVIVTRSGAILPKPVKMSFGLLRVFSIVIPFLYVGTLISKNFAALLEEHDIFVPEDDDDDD
Sequence of UniProt P78383 (P78383 whole entry, looked up): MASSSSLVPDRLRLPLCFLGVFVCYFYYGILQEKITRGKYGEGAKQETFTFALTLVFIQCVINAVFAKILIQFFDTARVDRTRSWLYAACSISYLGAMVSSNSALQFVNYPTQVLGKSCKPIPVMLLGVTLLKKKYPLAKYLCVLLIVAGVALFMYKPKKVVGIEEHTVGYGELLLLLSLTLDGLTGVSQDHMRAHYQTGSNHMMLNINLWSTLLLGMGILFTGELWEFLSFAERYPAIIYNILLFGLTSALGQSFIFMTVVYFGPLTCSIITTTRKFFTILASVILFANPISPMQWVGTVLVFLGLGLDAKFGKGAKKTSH
Sequence of UniProt Q8IWA5 (Q8IWA5 whole entry, looked up): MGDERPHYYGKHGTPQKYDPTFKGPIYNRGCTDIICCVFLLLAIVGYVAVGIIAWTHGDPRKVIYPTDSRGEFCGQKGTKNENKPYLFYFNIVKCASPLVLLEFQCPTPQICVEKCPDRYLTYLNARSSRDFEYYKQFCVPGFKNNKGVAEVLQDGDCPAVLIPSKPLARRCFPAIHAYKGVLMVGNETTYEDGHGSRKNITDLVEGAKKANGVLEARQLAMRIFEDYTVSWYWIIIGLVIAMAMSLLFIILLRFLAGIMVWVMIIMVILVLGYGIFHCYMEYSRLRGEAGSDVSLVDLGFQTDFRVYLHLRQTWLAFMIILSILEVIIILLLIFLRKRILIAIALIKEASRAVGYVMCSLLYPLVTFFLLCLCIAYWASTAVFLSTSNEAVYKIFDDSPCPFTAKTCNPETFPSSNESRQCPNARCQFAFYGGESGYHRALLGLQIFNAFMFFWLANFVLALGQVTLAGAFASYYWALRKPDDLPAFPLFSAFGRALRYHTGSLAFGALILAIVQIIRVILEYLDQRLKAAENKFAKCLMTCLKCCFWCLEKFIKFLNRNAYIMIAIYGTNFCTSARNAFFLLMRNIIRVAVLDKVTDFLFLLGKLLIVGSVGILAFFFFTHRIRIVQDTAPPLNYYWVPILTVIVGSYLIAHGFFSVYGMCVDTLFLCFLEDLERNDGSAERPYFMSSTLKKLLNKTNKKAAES
Sequence of UniProt P51532 (P51532 whole entry, looked up): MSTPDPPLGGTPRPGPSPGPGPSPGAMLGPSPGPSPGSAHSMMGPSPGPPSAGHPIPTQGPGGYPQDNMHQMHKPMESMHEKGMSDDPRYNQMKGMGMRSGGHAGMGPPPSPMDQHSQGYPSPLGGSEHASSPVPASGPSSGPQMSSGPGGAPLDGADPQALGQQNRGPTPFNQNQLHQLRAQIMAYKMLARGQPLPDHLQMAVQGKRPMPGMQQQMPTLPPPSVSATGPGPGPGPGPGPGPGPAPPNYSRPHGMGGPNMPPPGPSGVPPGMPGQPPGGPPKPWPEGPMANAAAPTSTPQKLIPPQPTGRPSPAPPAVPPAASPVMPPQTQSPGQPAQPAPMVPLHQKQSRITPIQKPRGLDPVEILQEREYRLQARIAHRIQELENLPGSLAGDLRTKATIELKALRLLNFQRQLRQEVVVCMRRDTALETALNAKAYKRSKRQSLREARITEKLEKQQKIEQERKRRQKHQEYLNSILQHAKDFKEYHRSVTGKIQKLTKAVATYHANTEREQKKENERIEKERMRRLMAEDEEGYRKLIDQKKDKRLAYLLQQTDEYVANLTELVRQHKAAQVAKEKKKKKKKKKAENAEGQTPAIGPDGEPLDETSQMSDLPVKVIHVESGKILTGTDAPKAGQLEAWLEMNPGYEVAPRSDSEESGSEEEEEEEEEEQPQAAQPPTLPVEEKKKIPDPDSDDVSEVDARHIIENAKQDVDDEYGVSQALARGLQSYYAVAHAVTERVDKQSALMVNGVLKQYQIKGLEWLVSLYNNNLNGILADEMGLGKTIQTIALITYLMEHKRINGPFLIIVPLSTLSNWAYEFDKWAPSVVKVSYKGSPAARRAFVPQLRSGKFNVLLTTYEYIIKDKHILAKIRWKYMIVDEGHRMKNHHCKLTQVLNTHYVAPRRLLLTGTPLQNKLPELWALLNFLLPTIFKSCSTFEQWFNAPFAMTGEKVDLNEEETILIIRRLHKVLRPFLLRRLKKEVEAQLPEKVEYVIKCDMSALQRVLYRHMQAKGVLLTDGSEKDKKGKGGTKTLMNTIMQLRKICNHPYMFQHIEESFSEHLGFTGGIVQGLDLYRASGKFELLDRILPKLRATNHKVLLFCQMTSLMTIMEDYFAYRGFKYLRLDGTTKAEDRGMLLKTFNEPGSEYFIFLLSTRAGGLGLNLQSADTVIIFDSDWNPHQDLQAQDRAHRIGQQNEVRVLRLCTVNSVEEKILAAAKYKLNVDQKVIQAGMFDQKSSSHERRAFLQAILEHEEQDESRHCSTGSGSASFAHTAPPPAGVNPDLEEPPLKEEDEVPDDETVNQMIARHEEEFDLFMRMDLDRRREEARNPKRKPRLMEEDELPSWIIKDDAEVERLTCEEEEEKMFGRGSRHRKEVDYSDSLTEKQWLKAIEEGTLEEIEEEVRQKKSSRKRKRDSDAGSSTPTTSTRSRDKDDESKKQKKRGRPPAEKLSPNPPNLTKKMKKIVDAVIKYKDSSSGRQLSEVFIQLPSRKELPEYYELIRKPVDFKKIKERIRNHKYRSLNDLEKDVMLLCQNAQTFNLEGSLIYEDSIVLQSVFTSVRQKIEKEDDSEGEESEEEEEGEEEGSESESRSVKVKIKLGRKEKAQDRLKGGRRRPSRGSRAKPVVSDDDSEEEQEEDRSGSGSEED
Sequence of UniProt Q9BZD2 (Q9BZD2 whole entry, looked up): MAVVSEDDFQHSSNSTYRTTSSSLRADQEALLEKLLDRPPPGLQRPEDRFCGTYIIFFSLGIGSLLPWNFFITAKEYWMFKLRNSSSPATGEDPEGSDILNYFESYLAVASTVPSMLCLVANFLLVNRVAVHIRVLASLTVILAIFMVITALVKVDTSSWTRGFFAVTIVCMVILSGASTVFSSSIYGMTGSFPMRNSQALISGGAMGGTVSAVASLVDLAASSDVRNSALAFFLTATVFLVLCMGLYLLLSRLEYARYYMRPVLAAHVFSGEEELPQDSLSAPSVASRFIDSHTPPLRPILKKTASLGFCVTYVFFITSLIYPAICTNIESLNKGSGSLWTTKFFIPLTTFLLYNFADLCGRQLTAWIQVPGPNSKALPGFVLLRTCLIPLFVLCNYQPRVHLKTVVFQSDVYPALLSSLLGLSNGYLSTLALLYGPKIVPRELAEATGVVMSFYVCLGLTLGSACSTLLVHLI

| Target | log2 fold change [1] | log2 fold change [2] | log2 fold change [3] | log2 fold change [4] | log2 fold change [5] | log2 fold change [6] | log2 fold change [7] | log2 fold change [8] | log2 fold change [9] | log2 fold change [10] |
| --- | --- | --- | --- | --- | --- | --- | --- | --- | --- | --- |
| TBC1D20 isoform 3 (UniProt Q96BZ9) | 0.273 | -0.153 | 0.07 | 0.068 | -0.111 | 0.028 | 0.04 | -0.03 | 0.046 | – |
| SLC29A3 (UniProt Q9BZD2) | 0.171 | 0.007 | 0.05 | -0.048 | 0.047 | – | 0.002 | -0.049 | – | -0.161 |
| TAOK2 (UniProt Q9UL54) | 0.024 | -0.061 | -0.006 | -0.01 | -0.277 | -0.076 | – | – | 0.01 | – |
| TJP1 (UniProt Q07157) | -0.023 | -0.166 | 0.022 | 0.007 | -0.023 | -0.052 | 0.012 | 0.019 | -0.071 | 0 |
| TENT5C (UniProt Q5VWP2) | -0.073 | -0.038 | 0.005 | – | 0.085 | 0.009 | 0.031 | 0.033 | -0.082 | -0.066 |
| SUN1 isoform 9 (UniProt O94901) | 0.13 | 0.018 | -0.065 | -0.021 | 0.027 | 0.135 | 0.002 | – | -0.111 | 0.037 |
| SLC35F6 (UniProt Q8N357) | -0.099 | -0.053 | 0.087 | 0.021 | 0.11 | – | 0.034 | 0.047 | – | -0.029 |
| TANGO6 (UniProt Q9C0B7) | 0.276 | -0.375 (active) | 0.052 | 0.035 | -0.165 | – | – | 0.037 | – | 0.006 |
| SLC27A1 (UniProt Q6PCB7) | – | -0.639 (active) | 0.022 | -0.021 | -0.008 | – | 0.008 | -0.01 | – | -0.072 |
| SSBP4 (UniProt U3KPY3) | – | – | – | – | – | – | 0.049 | – | – | – |
| SNRK (UniProt Q9NRH2) | -0.157 | -0.085 | – | – | – | – | – | – | – | -0.011 |
| STARD3 (UniProt Q14849) | – | 0.115 | 0.091 | -0.019 | 0.053 | 0.039 | -0.037 | 0.024 | -0.386 (active) | -0.064 |
| SSB (UniProt E7ERC4) | – | – | – | – | – | -0.076 | -0.154 | – | 0.266 | -0.34 |
| TM7SF2 (UniProt O76062) | – | 0.907 (active) | -0.022 | – | -0.111 | – | -0.435 | – | – | 0.031 |
| SOX5 (UniProt P35711) | – | -0.082 | 0.014 | – | 0.099 | – | -0.062 | 0.046 | – | – |
| TAF6L (UniProt Q9Y6J9) | – | -0.537 (active) | 0.118 | – | -0.179 | -0.04 | – | – | -0.126 | 0.081 |
| TCOF1 isoform 6 (UniProt Q13428) | 0.04 | – | -0.132 | – | -0.039 | – | -0.219 | -0.173 | – | – |
| SLC35B1 isoform 2 (UniProt P78383) | 0.123 | – | -0.017 | 0.066 | 0.001 | – | 0.075 | 0.044 | – | -0.111 |
| STK17B (UniProt O94768) | – | – | – | – | -0.099 | – | – | 0.07 | – | – |
| SPAG9 isoform 4 (UniProt O60271) | -0.192 | – | 0.093 | – | -0.066 | – | -0.093 | -0.029 | – | – |
| THAP9 (UniProt Q9H5L6) | – | – | -0.167 | – | – | – | – | 0.008 | – | -0.039 |
| SYK (UniProt P43405) | – | 0.196 | – | 0.022 | -0.021 | – | -0.085 | -0.006 | – | -0.052 |
| SMARCB1 (UniProt Q12824) | -0.058 | – | – | – | – | 0.053 | -0.116 | – | -0.222 | 0.127 |

| Target | log2 fold change [1] | log2 fold change [2] | log2 fold change [3] | log2 fold change [4] | log2 fold change [5] | log2 fold change [6] | log2 fold change [7] | log2 fold change [8] | log2 fold change [9] | log2 fold change [10] |
| --- | --- | --- | --- | --- | --- | --- | --- | --- | --- | --- |
| SLC8B1 (UniProt Q6J4K2) | – | 0.156 | – | – | 0.09 | 0.091 | -0.005 | 0.058 | -0.509 | 0.086 |
| TK1 (UniProt K7ERV3) | – | 0.055 | -0.163 | 0.007 | – | -0.014 | 0.084 | 0.035 | 0.005 | -0.024 |
| SUPT5H isoform 2 (UniProt O00267) | – | – | – | – | – | – | 0.149 | – | – | – |
| SLC39A1 (UniProt Q9NY26) | – | – | – | – | -0.09 | -0.014 | – | – | -0.051 | – |
| SLC9A6 isoform 3 (UniProt Q92581) | -0.041 | -0.045 | – | – | 0.045 | – | – | -0.091 | – | 0.008 |
| TCOF1 isoform 3 (UniProt Q13428) | 0.001 | – | – | -0.352 | 0.03 | 0.155 | – | – | -0.436 | – |
| SPIRE1 (UniProt Q08AE8) | 0.125 | – | -0.181 | -0.238 | -0.069 | -0.116 | -0.056 | -0.002 | -0.026 | – |
| SREBF1 isoform 4 (UniProt P36956) | -0.511 | – | – | -0.035 | -0.047 | – | – | 0.025 | – | 0.198 |
| SMPD4 isoform 2 (UniProt Q9NXE4) | – | -0.234 | – | – | – | -0.236 | -0.044 | -0.047 | -0.441 | 0.056 |
| TBC1D2 (UniProt Q9BYX2) | -0.055 | – | – | -0.238 | – | 0.087 | – | – | -0.019 | – |
| STK38L (UniProt Q9Y2H1) | 0.071 | – | -0.011 | 0.071 | 0.031 | -0.015 | -0.045 | 0.024 | 0.016 | -0.029 |
| SLC35B4 (UniProt Q969S0) | -0.003 | – | -0.041 | 0.044 | 0.042 | – | -0.134 | 0.005 | – | – |
| TC2N (UniProt Q8N9U0) | – | – | 0.029 | – | – | – | -0.194 | – | – | 0.073 |
| TEX30 (UniProt Q5JUR7) | – | -0.221 | -0.044 | 0.007 | -0.005 | 0.079 | 0.075 | 0.028 | -0.601 (active) | 0.046 |
| SP2 (UniProt Q02086) | -0.289 | – | – | – | – | – | – | – | – | 0.372 |
| SMARCA4 (UniProt P51532) | 0.019 | 0.121 | – | 0 | -0.245 | 0.119 | -0.191 | 0.065 | -0.046 | 0.177 |
| TDP1 (UniProt Q9NUW8) | – | – | – | – | -0.11 | – | – | – | – | – |
| SYNE1 (UniProt Q8NF91) | -0.01 | – | -0.048 | 0.047 | -0.142 | -0.113 | 0.042 | 0.031 | -0.208 | 0.051 |
| SLC44A2 isoform 2 (UniProt Q8IWA5) | 0.2 | – | 0 | 0.053 | 0.014 | -0.105 | -0.048 | -0.016 | 0.259 | -0.154 |
| SMDT1 (UniProt Q9H4I9) | 0.08 | – | – | -0.064 | – | -0.044 | 0.108 | -0.037 | 0.01 | 0.028 |
| SNX2 isoform 2 (UniProt O60749) | -0.194 | -0.06 | – | 0.034 | – | – | -0.161 | 0.076 | – | 0.086 |
| SLC46A1 (UniProt Q96NT5) | 0.156 | – | – | – | -0.072 | -0.072 | -0.041 | – | 0.087 | – |
| SPIN4 (UniProt Q56A73) | – | – | – | – | 0.291 | – | – | – | – | – |
